Assay results taken from PubChem BioAssay AID2447 (National Center for Advancing Translational Sciences (NCATS), 2010).
Some of the results follow. Inconclusive results are not listed. Calls of active or inactive are those of the source. Calls come from the whole dose curve.

Assay: Cell Viability Secondary Assay for Inhibitors of the Interaction of Thyroid Hormone Receptor and Steroid Receptor Coregulator 2
Conditions: HepG2 viability, ATP luminescence (CellTiter-Glo), 72 h
Source text: NIH Molecular Libraries Probe Production Network [MLPCN] NIH Chemical Genomics Center [NCGC] MLPCN Grant: DK058080 Assay Provider: R. Kip Guy, St. Jude Children's Research Hospital NCGC Assay Overview: Thyroid receptor (TR) regulates many homeostatic processes including basal metabolism, cardiovascular function, body weight, and lipid trafficking. TR modulators are potential therapeutics for obesity and hyperlipidemias but current thyroid analogs have undesirable side effects, particularly cardiac stimulation. This secondary assay characterized compounds identified in the qHTS for Inhibitors of the Interaction of Thyroid Hormone Receptor and Steroid Receptor Coregulator 2 (PubChem AID 1485). The effect of compounds on the viability of HepG2 cells was assessed by measuring ATP levels.
NCGC Assay Protocol Summary: HepG2 cells were grown to 80% confluence, collected, and cells were dispensed at 500 cells/25 ul/well into 384 well plates (Costar 3712). Following transfer of 100 nL compound (ranging from 2.5 nM to 50 uM), cells were incubated for 72 hours at 37 C and 5% CO2. Following this incubation, plates were equilibrated at ambient temperature for 30 min, 25 ul of CellTiter-Glo (Promega) was added and luminescence was detected by an EnVision (PerkinElmer) reader.

Structure (SMILES) | Potency | outcome
CS(=O)(=O)c1ccc(C(=O)OCC(=O)N2CCC(c3ccccc3)CC2)cc1[N+](=O)[O-] | 8.9 µM (active) | –
CS(=O)(=O)c1ccc(C(=O)OCC(=O)N2CCNc3ccccc32)cc1[N+](=O)[O-] | 18 µM (active) | –
O=C(COC(=O)c1cccc([N+](=O)[O-])c1)NC1C2CC3CC(C2)CC1C3 (stereo not drawn) | – | inactive
